In the library only some 3.4% were active in any assay of this set; here they are far more common.
KLK7 zymogen act = proKLK7 zymogen activators, primary screen, biochemical, fluorescence intensity; AID 652039, 2013; purified proKLK7, EDANS-DABCYL substrate fluorescence; 100% is mature enzyme control, 0% vehicle; activation, % at 7 µM; actives 0.9% (n = 370,000);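 active = activation above the mean of all tested compounds plus 3 SD, computed per campaign excluding outliers beyond control limits, cut at about 13% in these data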
CendR NRP1 mod = modulators of CendR peptide binding to NRP-1, primary screen, biochemical, fluorescence polarization, uHTS; Neuropilin-1 (Homo sapiens), O14786; actives 0.85% (n = 360,000); inhibition, % at 25 µM; FAM-RPARPAR peptide binding to NRP-1;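 active = inhibition or corrected inhibition above about 18%, plus a signal ratio from 0.5 to 1.5, limit read from the data, passing the limit was not always enough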
Target sequence (O14786 whole entry, looked up): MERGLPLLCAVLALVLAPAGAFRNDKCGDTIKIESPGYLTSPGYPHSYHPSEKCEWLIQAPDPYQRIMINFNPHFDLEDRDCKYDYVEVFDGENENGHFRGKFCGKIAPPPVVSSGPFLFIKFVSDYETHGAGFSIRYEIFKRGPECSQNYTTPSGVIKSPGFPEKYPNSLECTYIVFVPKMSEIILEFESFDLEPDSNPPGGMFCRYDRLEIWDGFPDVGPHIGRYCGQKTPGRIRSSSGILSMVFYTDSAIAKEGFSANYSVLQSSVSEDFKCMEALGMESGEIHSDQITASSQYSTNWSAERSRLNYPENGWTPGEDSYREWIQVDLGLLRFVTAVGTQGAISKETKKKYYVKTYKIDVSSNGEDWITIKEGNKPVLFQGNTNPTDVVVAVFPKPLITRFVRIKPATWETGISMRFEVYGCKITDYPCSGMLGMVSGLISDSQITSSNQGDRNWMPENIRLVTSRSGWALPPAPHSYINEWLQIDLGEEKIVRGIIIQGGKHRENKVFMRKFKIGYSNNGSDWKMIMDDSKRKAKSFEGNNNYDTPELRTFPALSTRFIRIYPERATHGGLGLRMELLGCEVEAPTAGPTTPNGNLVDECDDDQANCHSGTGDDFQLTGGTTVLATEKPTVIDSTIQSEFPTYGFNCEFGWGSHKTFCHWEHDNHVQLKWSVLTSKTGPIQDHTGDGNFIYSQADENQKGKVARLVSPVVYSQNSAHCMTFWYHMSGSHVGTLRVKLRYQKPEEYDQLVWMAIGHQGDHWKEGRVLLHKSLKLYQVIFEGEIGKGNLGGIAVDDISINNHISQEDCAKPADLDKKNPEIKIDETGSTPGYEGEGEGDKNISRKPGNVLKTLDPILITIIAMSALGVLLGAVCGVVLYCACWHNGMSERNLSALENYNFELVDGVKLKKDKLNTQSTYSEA
ADAM10 inh = human ADAM10 inhibitors, primary screen, biochemical, QFRET, HTS; recombinant ADAM10, EDANS/DABCYL FRET peptide cleavage, 3 h; inhibition, % at 7 µM; actives 0.62% (n = 370,000); AID 720582, 2013;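 active = inhibition above a per-campaign cutoff equal to the mean of compounds falling between control-based bounds plus 3 SD, cut at about 20% in these data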;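 note: 0% = DMSO wells while the 100% control is not disclosed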
sPLA2-III inh = human group III sPLA2 inhibitors, primary screen, biochemical, QFRET, BODIPY PC-A2 liposome substrate | inhibition, % at 12.2 µM | QFRET BODIPY PC-A2 liposome hydrolysis, fluorescence | actives 0.56% (n = 370,000) | Group 3 secretory phospholipase A2 (Homo sapiens), Q9NZ20 | AID 743126, 2013;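 active = inhibition above mean plus 3 SD of compounds lying within the high and low control bounds, cut at about 19% in these data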;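 note: 0% = median of test compound wells and 100% = no enzyme DMSO wells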
ADAM17 inh = ADAM17 inhibitors, primary screen, biochemical, QFRET; Disintegrin and metalloproteinase domain-containing protein 17 (Homo sapiens), P78536; recombinant ADAM17, EDANS/DABCYL FRET peptide cleavage; inhibition, % at 6.95 µM; actives 0.83% (n = 370,000); AID 720648, 2013;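 active = inhibition above the mean of compounds lying between control limits plus 3 SD, set per campaign, cut at about 8.5% in these data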;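 note: 0% = DMSO-only wells as the low control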
ADAM10 confirm = human ADAM10 inhibitors, confirmation, biochemical, QFRET, triplicate | shares compounds with ADAM10 inh | ADAM10 QFRET peptide cleavage, EDANS fluorescence | inhibition, % at 6.95 µM | actives 1% (n = 2,100);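 active = inhibition above about 20% chosen separately for each screening run, limit read from the data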;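 note: 0% = DMSO wells and 100% = marimastat wells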
ADAM17 counter = ADAM17 inhibitors, counter-screen for ADAM10 exosite inhibitor project, biochemical, QFRET, high throughput; inhibition, % at 6.95 µM; actives 0.5% (n = 2,100); shares compounds with ADAM10 inh; ADAM17 QFRET peptide cleavage, EDANS fluorescence;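 active = mean triplicate inhibition above the solvent-only control wells' mean plus 3 SD, cut at about 12% in these data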;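 note: 0% = DMSO wells and 100% = marimastat wells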
ADAM10 counter = ADAM10 inhibitors, counter-screen for ADAM17 exosite inhibitor project, biochemical, FRET, human ADAM10. recombinant ADAM10, EDANS/DABCYL FRET peptide cleavage, 3 h. inhibition, % at 6.95 µM. actives 47% (n = 2,900). AID 743256, 2014. shares compounds with ADAM17 inh;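 active = mean inhibition over the triplicate runs exceeds the activity threshold set in the earlier primary screen, cut at about 20% in these data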;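 note: 0% = DMSO wells and 100% = marimastat wells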
ADAM17 confirm = ADAM17 inhibitors, hit retest, confirmation, biochemical, QFRET peptide cleavage; actives 65% (n = 2,900); inhibition, % at 6.95 µM; recombinant ADAM17, EDANS/DABCYL QFRET peptide cleavage; shares compounds with ADAM17 inh; AID 743257, 2014;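 active = mean inhibition across replicates above the hit cutoff set in the primary screen, cut at about 8.5% in these data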;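 note: 0% = DMSO wells and 100% = marimastat wells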
The depositor's hits bear a star.

CSc1ccc(-c2cnc(N3CCC(C(N)=O)CC3)s2)cc1 was read as ADAM10 inh -37.3, sPLA2-III inh 1.3 and ADAM17 inh -11.6.
CCCCCCCCN1C(=O)[C@@H](CC(=O)NCC23CC4CC(CC(C4)C2)C3)C[C@@]2(C(=O)OC)C1=C[C@H](COCc1ccccc1)O[C@@H]2C was read as KLK7 zymogen act 0.8, ADAM10 inh 4.6, sPLA2-III inh -8.9 and ADAM17 inh 2.7.
CCOC(=O)c1ccc(NC(=S)NCCc2ccccc2)cc1 was read as KLK7 zymogen act -0.1, CendR NRP1 mod -11.0, ADAM10 inh 46.0*, sPLA2-III inh -15.3, ADAM17 inh 11.1*, ADAM10 confirm 1.2, ADAM17 counter 0.3, ADAM10 counter 21.3* and ADAM17 confirm 10.6*.
`O=C(Oc1ccc2c(-c3ccccc3)cc(=O)oc2c1)c1cccs1` gave KLK7 zymogen act 0.9, CendR NRP1 mod 8.3, ADAM10 inh 2.3, sPLA2-III inh -0.2 and ADAM17 inh -1.9.
For C[C@H]1CN([C@@H](C)CO)C(=O)c2c(c3ccccc3n2C)-c2ccccc2CO[C@H]1CN(C)C(=O)Nc1cccc(F)c1 the results were KLK7 zymogen act 0.5, ADAM10 inh 3.8, sPLA2-III inh -17.2 and ADAM17 inh -0.1.
For CCCCc1c(O)nc2sc3cc(OC)ccc3n2c1=O the results were KLK7 zymogen act 0.7, CendR NRP1 mod 1.5, ADAM10 inh 7.8, sPLA2-III inh 1.3 and ADAM17 inh 0.5.
`COc1ccc(-c2cc(-c3nnc(SCC(=O)Nc4ccc(-c5nc6ccc(C)cc6s5)cc4)n3N)[nH]n2)cc1` gave KLK7 zymogen act 0.2, ADAM10 inh -95.6, sPLA2-III inh 2.7 and ADAM17 inh -26.4.
`CC(=O)CC[C@@H]1CC[C@]2(CCCN(C(=O)c3ccno3)C2)O1` gave KLK7 zymogen act -0.1, ADAM10 inh -1.3, sPLA2-III inh 4.4 and ADAM17 inh 0.0.
Screening NC(=O)CC(NC(=O)c1ccc(Br)cc1)c1ccc(N2CCCCCCC2)c([N+](=O)[O-])c1 (centres undefined) returned KLK7 zymogen act 0.4, CendR NRP1 mod 2.5, ADAM10 inh 22.6*, sPLA2-III inh 0.1, ADAM17 inh 10.5*, ADAM10 confirm 5.4, ADAM17 counter 1.3, ADAM10 counter 22.0* and ADAM17 confirm 12.2*.
Cc1ccc(NS(=O)(=O)c2ccc(C)c(NC(=O)c3ccc(S(=O)(=O)N4CCCCCC4)cc3)c2)c(C)c1 was read as KLK7 zymogen act -0.8, CendR NRP1 mod -2.6, ADAM10 inh 23.3*, sPLA2-III inh -15.3, ADAM17 inh 8.8*, ADAM10 confirm 10.2, ADAM17 counter 2.5, ADAM10 counter 45.7* and ADAM17 confirm 23.6*.
For Cc1cccc(C)c1OCC(O)Cn1c2ccccc2c2ccccc21 (centres undefined) the results were KLK7 zymogen act 0.1, CendR NRP1 mod 7.6, ADAM10 inh 20.4*, sPLA2-III inh -21.4, ADAM17 inh 12.2*, ADAM10 confirm 17.1, ADAM17 counter 5.0, ADAM10 counter 20.6* and ADAM17 confirm 12.7*.
For CCCCn1c(NC(=O)c2ccco2)c(S(=O)(=O)c2ccc(C)cc2)c2nc3ccccc3nc21 the results were KLK7 zymogen act -1.7, CendR NRP1 mod -160.4, ADAM10 inh inactive, sPLA2-III inh -39.2 and ADAM17 inh -313.2.
Screening O=C1C=C(c2cccc(Cl)c2O)C[C@@H](c2ccc(Cl)cc2)C1 returned KLK7 zymogen act 0.4, CendR NRP1 mod -9.5, ADAM10 inh 21.6*, sPLA2-III inh -6.9, ADAM17 inh 13.9*, ADAM10 confirm 8.4, ADAM17 counter 1.6, ADAM10 counter 21.9* and ADAM17 confirm 13.0*.
`COc1ccc(C2=CCN(C)C(=O)N2c2ccc([N+](=O)[O-])cc2)cc1` gave KLK7 zymogen act -0.6, ADAM10 inh 4.3, sPLA2-III inh -2.4 and ADAM17 inh -1.9.
`COC(=O)[C@]12C[C@H](CC(=O)N3CCCC3)C(=O)N(CCC3=CCCCC3)C1=C[C@H](C1CCCC1)O[C@@H]2C` gave KLK7 zymogen act 0.2, ADAM10 inh -5.3, sPLA2-III inh 9.5 and ADAM17 inh -5.5.
For CC(=O)Oc1cc(C)c(Cl)c2c(OC(C)=O)cc(C(C)=O)c(O)c12 the results were KLK7 zymogen act 3.2, ADAM10 inh -7.7, sPLA2-III inh 14.5 and ADAM17 inh -3.3.
`O=C(COC(=O)CCCOc1ccc(Cl)cc1Cl)Nc1cccc(Cl)c1` gave KLK7 zymogen act -0.1, CendR NRP1 mod -0.7, ADAM10 inh 23.0*, sPLA2-III inh -22.5, ADAM17 inh 12.8*, ADAM10 confirm 9.2, ADAM17 counter 4.1, ADAM10 counter 37.7* and ADAM17 confirm 20.2*.
For COC(=O)c1ccc(Cn2nnc3c(=O)[nH]c(C4CCCN(S(=O)(=O)c5ccc(C)cc5)C4)nc32)cc1 (centres undefined) the results were KLK7 zymogen act -0.5, CendR NRP1 mod 5.6, ADAM10 inh -7.5, sPLA2-III inh 2.7 and ADAM17 inh -0.3.
Screening CCOC(=O)C1=CCN(S(=O)(=O)c2ccccc2Cl)C1c1ccc(Cl)c(Cl)c1 (centres undefined) returned KLK7 zymogen act 0.4, CendR NRP1 mod -3.3, ADAM10 inh 20.7*, sPLA2-III inh -14.4, ADAM17 inh 15.1*, ADAM10 confirm 5.9, ADAM17 counter 1.6, ADAM10 counter 8.0 and ADAM17 confirm 3.7.
